# Inconclusive results are not listed. The source made the active and inactive calls. The calls were made as follows: active = hit-call score of the fitted dose curve at least 0.9, where 1 is the maximum; inconclusive = response in the unintended direction; inactive = score below 0.9.
# Target: rat CYP2E1, Cyp2e1 (gene 25086) (UniProt P05182)
# Assay: NVS_ADME_rCYP2E1: NovaScreen (NVS) CYP450-related Enzyme Activity (ADME) Assay for rat CYP2E1
# Procedure: NVS_ADME_rCYP2E1 is a biochemical, single-readout assay that uses extracted gene-proteins in a cell-free assay. Measurements were taken 1 hour after chemical dosing in a 96-well plate.NVS_ADME_rCYP2E1 is one of one assay component(s) measured or calculated from the NVS_ADME_rCYP2E1 assay. It is designed to make measurements of enzyme activity, a form of enzyme reporter, as detected with fluorescence intensity signals by Fluorescence technology.Data from the assay component NVS_ADME_rCYP2E1 was analyzed into 1 assay endpoint. This assay endpoint, NVS_ADME_rCYP2E1, was analyzed in the positive analysis fitting direction relative to Acetonitrile as the negative control and baseline of activity. Using a type of enzyme reporter, loss-of-signal activity can be used to understand changes in the enzymatic activity as they relate to the gene Cyp2e1. Furthermore, this assay endpoint can be referred to as a primary readout, because this assay has produced multiple assay endpoints where this one serves a enzymatic activity function. To generalize the intended target to other relatable targets, this assay endpoint is annotated to the cyp intended target family, where the subfamily is xenobiotic metabolism.
# Binding assays used specific radioligands (tritiated, iodinated) with non-radioactive competitive displacement ligands in agonist or antagonist protocols (as indicated) and various reference compounds and inhibitors to titrate specific binding to receptors and transporters. Most enzyme assays (CYPs, kinases, phosphatases, proteases, HDACs) used recombinant protein and specific substrates (fluorescence mostly, some colorimetric and radioactive) and inhibitors, followed by a biochemical separation of substrate and product. All assays for the biochemical HTS were initially run in duplicate at a single concentration (10 uM for CYP450 assays and 25 uM for all others). Assay-chemical combinations meeting a pre-defined threshold (e.g., 30% inhibition and other criteria defined below) were then run in singleton concentration-response format with maximum concentration of 20 uM for CYPs and 50 uM for all others. Each assay was run with positive and negative controls, and concurrent controls on every plate. The follow-up (secondary) screen tested active chemical-pairs in concentration series, as well as a few additional assays not tested in the primary screen, some selected negative inactives, and several cases re-run in the concentration series for confirmatory purposes.
# Chain of rat CYP2E1, Cyp2e1 (gene 25086) (P05182 whole entry, looked up): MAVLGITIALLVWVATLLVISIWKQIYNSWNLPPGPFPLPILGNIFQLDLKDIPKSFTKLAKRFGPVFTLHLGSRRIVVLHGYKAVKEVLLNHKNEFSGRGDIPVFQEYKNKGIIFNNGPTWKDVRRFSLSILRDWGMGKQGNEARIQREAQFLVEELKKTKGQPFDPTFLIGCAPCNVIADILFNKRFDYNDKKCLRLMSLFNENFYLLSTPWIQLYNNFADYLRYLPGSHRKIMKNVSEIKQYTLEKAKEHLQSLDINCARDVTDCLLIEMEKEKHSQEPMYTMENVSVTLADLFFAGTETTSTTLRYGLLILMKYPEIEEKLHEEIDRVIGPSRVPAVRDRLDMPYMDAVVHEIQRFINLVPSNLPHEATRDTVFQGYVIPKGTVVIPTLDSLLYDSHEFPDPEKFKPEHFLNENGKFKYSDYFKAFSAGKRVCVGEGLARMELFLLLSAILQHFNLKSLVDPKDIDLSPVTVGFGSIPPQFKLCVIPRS
SMILES,outcome,AC50
COP(=S)(OC)SCn1nnc2ccccc2c1=O,inactive,–
COc1nn(CSP(=S)(OC)OC)c(=O)s1,inactive,–
CCOP(=S)(OCC)Oc1ccc2c(C)c(Cl)c(=O)oc2c1,inactive,–
C[Si](Cn1cncn1)(c1ccc(F)cc1)c1ccc(F)cc1,–,10000 nM (active)
CNC(=S)S,inactive,–
N#Cc1c[nH]cc1-c1cccc2c1OC(F)(F)O2,–,254 nM (active)
COP(=S)(OC)Oc1ccc([N+](=O)[O-])c(C)c1,inactive,–
CC(C1CC1)C(O)(Cn1cncn1)c1ccc(Cl)cc1 (stereo not given),inactive,–
S=C1NCCN1,inactive,–
CCCN(CCOc1c(Cl)cc(Cl)cc1Cl)C(=O)n1ccnc1,–,2540 nM (active)
